Experimental data published in PubChem BioAssay AID2685 (National Center for Advancing Translational Sciences (NCATS), 2010).
Screen size: about 320,000 compounds; about 2,100 (0.66%) were called active. Inconclusive results (about 53%) are left out. Calls follow the shape of the dose curve; as a rule, active = well fitted inhibition curve with a large enough effect in the signal ratio, with a control signal flat (not every such curve was filed as active); inconclusive = small, poorly fitted or top-dose-only effect, or effect the other way, or a change in a side signal; inactive = flat fitted curve, though single readings scatter; the % refers to the signal ratio. For the sample, actives were picked, then their nearest neighbours and some compounds at random.

Assay: qHTS Assay for Lipid Storage Modulators in Drosophila S3 Cells;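 as to cell number change: cells counted by Cell Tracker Red CMTPX staining in the red channel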; as to lipid storage change, negative = inhibition: % is scaled to controls: 0 for no effect and ±100 for the full control effect
Settings: BODIPY lipid droplet fluorescence, 18-24 h, cells fed with added oleic acid; cell number change: measured here: cell count max response; series mostly up to 46.1 µM; lipid storage change, negative = inhibition: at the top concentration
How it was run: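 Drosophila S3 cells loaded with oleic acid (400 uM, as added) and compounds at several concentrations; lipid droplets imaged by 488-nm laser-scanning cytometry, 500–530 nm intensity and object ratio to cell channel. Percent activity normalized to 20 uM Triacsin C.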
Potency is read from the fitted curve at half-maximal effect.

SMILES | lipid storage change, negative = inhibition | cell number change | Potency | outcome
Cc1ccc(NC(=O)c2sccc2C)cc1[N+](=O)[O-] | – | 7.44% | 8.2 µM (active) | –
O=[N+]([O-])c1ccc(Cl)c(/C=N/N2CCN(Cc3ccccc3)CC2)c1 | 12.3% (inactive) | -3.29% | – | –
Cc1ccc(CSCC(=O)N(C)CC(=O)Nc2ccc(C)cc2)cc1 | 0.736% (inactive) | 15.6% | – | –
O=C(Nc1ccc(F)cc1)c1cccc(C(=O)Nc2ccc(F)cc2)c1 | – | 22.5% | 0.231 µM (active) | –
CC(C)(C)c1csc(Sc2ncccc2[N+](=O)[O-])n1 | -5.1% (inactive) | -11.2% | – | –
C/C(=N\NC(=O)c1c([N+](=O)[O-])c(C)nn1C)c1ccc(NC(=O)C2CCCC2)cc1 | -5.01% (inactive) | 5.28% | – | –
CCc1ccc(S(=O)(=O)N(C(=O)c2ccncc2)c2ccc(OC(=O)c3ccncc3)cc2)cc1 | – | -8% | 18.4 µM (active) | –
CNS(=O)(=O)c1cccc2cccnc12 | 11.3% [at 9.22 µM] (inactive) | 10% | – | –
COc1ccc(NC(=O)COC(=O)[C@@H]2CCCN2C(=O)c2cccs2)c(OC)c1 | -14.7% (inactive) | -0.232% | – | –
CCOc1ccc(NS(=O)(=O)c2cc(C(=O)N3CC(C)OC(C)C3)ccc2C)cc1 (stereo unspecified) | 17.9% (inactive) | – | – | –
COc1ccc(CC(=O)NCC(=O)N/N=C/c2c[nH]c3ccccc23)cc1 | 27.6% (inactive) | 14.2% | – | –
COc1cc(C(=O)NCc2nnc(SCC(=O)Nc3cc(C)cc(C)c3)o2)cc(OC)c1OC | 5.11% (inactive) | 6.53% | – | –
CCc1c(C)sc(NC(=S)N2CCN(C(=O)C3CCCO3)CC2)c1C(=O)OC (stereo unspecified) | – | – | – | inactive
Cc1nc(N/N=C/c2ccccn2)sc1C | -3.98% (inactive) | -10.6% | – | –
COc1ccc(OCC(O)CN2CCCCCC2)cc1 (stereo unspecified) | -0.764% (inactive) | 9.25% | – | –
COc1ccc(Cn2nnnc2CN(Cc2cc3cccc(C)c3[nH]c2=O)C2CCCC2)cc1 | -1.09% (inactive) | -3.93% | – | –
Cc1c(C(=O)NCC2CCCO2)oc2ccc(S(=O)(=O)N3CCCC3)cc12 (stereo unspecified) | -9.13% (inactive) | -3.78% | – | –
O=C(O)c1ccccc1C(=O)NNc1ccc(Cl)cc1 | 8.58% (inactive) | 6.32% | – | –
O=C(c1ccco1)N1CCN(c2cc(=O)n(-c3ccc(Cl)cc3)c(=O)[nH]2)CC1 | -21.2% (inactive) | – | – | –
Cc1ccccc1NS(=O)(=O)c1ccc(C(=O)N2CCCCCC2)cc1 | 24.1% (inactive) | 4.54% | – | –
CCCCS(=O)(=O)N1CCCC(C(=O)NCCc2ccccc2)C1 (stereo unspecified) | -13.4% (inactive) | -7.87% | – | –
COC(=O)CCc1sc(Nc2ccccc2)nc1-c1ccc(OC)cc1 | – | -8.54% | – | inactive
O=c1[nH]c(=O)c2nnc(N/N=C\c3ccc(O)cc3)nc2[nH]1 | 1.17% (inactive) | -0.285% | – | –

SMILES | lipid storage change, negative = inhibition | cell number change | Potency | outcome
CC1=NOC(=O)/C1=C/c1ccc(N(C)C)cc1 | -7.07% (inactive) | -16.6% | – | –
O=C(CNC(=O)c1cccc(-n2cnnn2)c1)Nc1ccc(F)c(F)c1 | 4.76% (inactive) | 0.376% | – | –
c1ccc2c(c1)nnn2CNc1nccs1 | 11.7% (inactive) | -2.46% | – | –
COc1ccc(CCNC(=O)C2CC=CCC2C(=O)O)cc1 (stereo unspecified) | 6.12% (inactive) | 23.9% | – | –
Cc1ccc(NS(=O)(=O)c2ccc(NC(=O)C3CCCO3)cc2)cc1 (stereo unspecified) | -28% (inactive) | -28.7% | – | –
Cc1ccc(S(=O)(=O)Nc2ccc3c(c2)nc(CCN2CCN(c4ccccn4)CC2)n3C)cc1 | – | 24.4% | 16.4 µM (active) | –
O=C(O)COc1c(-c2ccccc2)oc2ccccc2c1=O | – | 10.5% | 23.1 µM (active) | –
C/C=C/c1ccc(OCCn2nnc3ccccc32)c(OC)c1 | -26% (inactive) | 1.4% | – | –
CNC(=O)c1oc(-c2ccc(Cl)cc2)nc1C | – | – | 2.59 µM (active) | –
O=C(NCCCCNC(=O)c1cccs1)c1cccs1 | -20.8% (inactive) | -29% | – | –
CCOCCCN1CN(S(=O)(=O)c2ccc(Cl)cc2)c2nc3ccccc3nc21 | 14.5% (inactive) | -11.9% | – | –
Cc1nnc2c(NCCc3ccccc3)nc3ccccc3n12 | 6.56% (inactive) | 6.11% | – | –
Nc1ccccc1C(=O)NNc1c2ccccc2nc2ccccc12 | -6.09% (inactive) | -7.95% | – | –
O=C(CN(Cc1ccccc1)C(=O)CCC(=O)Nc1nccs1)NCc1ccccc1 | -11.3% (inactive) | -17.1% | – | –
CCOC(=O)c1sc(NC(=O)c2cccs2)nc1C | -6.52% (inactive) | 7.32% | – | –
N=c1c(C(=O)NCc2ccco2)cc2c(=O)n3ccccc3nc2n1C1CCCC1 | – | 10.3% | 0.651 µM (active) | –
O=C(O)CC(C(=O)Nc1ccc(F)cc1)C1CCCO1 (stereo unspecified) | -20.6% (inactive) | -13.3% | – | –
O=C(NCCCN1CCCC1=O)c1cc(S(=O)(=O)N2CCOCC2)ccc1Cl | -23.3% (inactive) | 15% | – | –
Cc1ccc(CS(=O)(=O)CCC(=O)NCc2ccc(F)cc2)cc1 | 0.549% (inactive) | 22.6% | – | –
CCOc1cc(C(=O)N=c2sccn2C)ccc1OC(F)F | – | -22.3% | 11.6 µM (active) | –
Cc1[nH]nc(SCC(=O)N2CCCC2)c1[N+](=O)[O-] | -2.11% (inactive) | -4.82% | – | –
O=S(=O)(N/N=C/c1cccnc1)c1ccc(Cl)c(Cl)c1 | -1.88% (inactive) | 4.73% | – | –
